Reference: publication PMC5540273 (PLoS ONE, 2017)

How the values were obtained:
Details in all cases: concentration: 1 μM, replicates: in singlicate; n = 1
[1] = test system: MET
[2] = test system: T1, MINK
T1 construct: gene MINK1

[3] = test system: MKK7
[4] = test system: MKNK1
[5] = test system: MKNK2
[6] = test system: T2, MLCK
T2 construct: gene MYLK3

[7] = test system: T3, MLK1
T3 construct: gene MAP3K9

[8] = test system: MLK2
[9] = test system: MLK3
[10] = test system: MRCKA
[11] = test system: T4, MRCKB
T4 construct: gene CDC42BPB

[12] = test system: MST1R
[13] = test system: T5, MST1
T5 construct: gene STK4

[14] = test system: T6, MST2
T6 construct: gene STK3

[15] = test system: T7, MST3
T7 construct: gene STK24

[16] = test system: MST4
[17] = test system: MTOR
[18] = test system: MUSK
[19] = test system: MYLK2
[20] = test system: MYLK4
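Also: KINOMEscan kinase panel screen.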

SMILES	%Inh [1]	%Inh [2]	%Inh [3]	%Inh [4]	%Inh [5]	%Inh [6]	%Inh [7]	%Inh [8]	%Inh [9]	%Inh [10]	%Inh [11]	%Inh [12]	%Inh [13]	%Inh [14]	%Inh [15]	%Inh [16]	%Inh [17]	%Inh [18]	%Inh [19]	%Inh [20]
Cc1cccc(-c2nc(Nc3ccc4c(cnn4C)c3)c3ccccc3n2)n1 [GW876731]	3%	16%	10%	100%	9%	28%	12%	16%	0%	17%	34%	0%	0%	0%	0%	9%	0%	2%	0%	33%
Cc1cccc(-c2cc(-c3c[nH]nc3-c3ccccn3)ccn2)c1 [GW679395]	0%	38%	3%	0%	2%	0%	0%	0%	0%	9%	0%	60%	0%	0%	4%	0%	10%	0%	0%	2%
COC(=O)c1c(-c2ccccc2)c2cc(Br)ccc2c(=O)n1Cc1ccc(NC(=O)CCC(=O)O)cc1	18%	0%	0%	0%	0%	0%	0%	0%	0%	0%	0%	43%	12%	27%	7%	0%	32%	0%	0%	1%
COc1ccc(-c2coc3ccc(-c4nnc(SCc5cccc(C#N)c5)o4)cc23)cc1	0%	9%	17%	20%	2%	2%	0%	18%	11%	0%	0%	33%	15%	13%	25%	0%	0%	18%	7%	0%
Nc1nc(N)c2nc(-c3ccccc3)[nH]c2n1 [SKF-12778]	0%	0%	29%	0%	1%	0%	40%	66%	40%	15%	0%	0%	4%	32%	13%	10%	26%	18%	2%	1%
OCCCNc1nccc(-c2c(-c3cccc(C(F)(F)F)c3)nn3cc(C(F)(F)F)ccc23)n1 [GW630813]	0%	0%	15%	0%	0%	0%	0%	0%	0%	0%	0%	17%	9%	0%	25%	0%	1%	0%	0%	0%
COc1ccc(-n2cnc3c(N)ncnc32)cc1 [SKF-97236]	0%	9%	15%	9%	33%	11%	0%	37%	20%	0%	1%	0%	24%	13%	6%	0%	16%	12%	52%	0%
Nc1ncnc2c1ncn2-c1cccc(F)c1 [SKF-97560]	18%	9%	29%	0%	32%	18%	5%	30%	10%	0%	0%	0%	0%	50%	0%	37%	14%	0%	0%	11%
Cc1nc(N(C)[C@H]2CN(C(=O)CC#N)CC[C@H]2C)c2cc[nH]c2n1	0%	0%	0%	0%	0%	0%	0%	11%	0%	0%	0%	3%	0%	37%	8%	0%	25%	0%	0%	0%
CN1C(=O)C(Nc2cc(Cl)c(O)c(Cl)c2)=C(c2ccc(Cl)cc2)C1=O [SB-404321]	0%	0%	0%	38%	19%	0%	0%	0%	0%	5%	0%	0%	0%	33%	0%	0%	2%	0%	11%	0%
CCn1c(-c2ccoc2)nc2cnccc21 [SB-733887]	0%	0%	33%	13%	17%	0%	0%	0%	3%	1%	0%	0%	0%	0%	0%	0%	29%	2%	18%	0%
FC(F)(F)c1ccc(-c2ncn(CCCN3CCOCC3)c2-c2ccncc2)cc1 [SB-217780]	4%	0%	0%	16%	58%	0%	0%	2%	5%	0%	6%	28%	28%	59%	35%	0%	12%	0%	0%	4%
Cl.c1ccc(Cn2cnc3cc(Nc4ncnc5ccccc45)ccc32)cc1 [GW272142]	33%	0%	17%	0%	6%	0%	0%	0%	11%	16%	0%	40%	0%	0%	0%	0%	28%	29%	0%	6%
CCc1nc(-c2cccc(C)c2)c(-c2ccncc2)s1	4%	50%	0%	0%	16%	6%	0%	0%	17%	0%	0%	0%	0%	8%	8%	0%	34%	5%	5%	0%
Nc1nc(-c2ccccc2F)c(-c2ccnc3ccccc23)s1 [GW560459]	0%	81%	15%	12%	0%	0%	0%	0%	5%	15%	0%	33%	8%	0%	7%	0%	21%	0%	8%	1%
COc1ccc(Nc2nccc(N3CCC(NS(=O)(=O)c4ccc(NC(C)=O)cc4)C3)n2)cc1 (centres unmarked) [GSK1379729]	10%	3%	19%	22%	0%	0%	0%	48%	18%	10%	15%	25%	7%	0%	0%	9%	43%	18%	29%	1%
